High-throughput results (PubChem)
Rows were chosen to be rich in hits. Some 1.7% of all compounds tested hit in one or more screens of this group.
GLP-1R inv ag: inverse agonists of human GLP-1 receptor; HEK293 GLP-1R CRE-luciferase, luminescence, 24 h; GLP-1R form is constitutively active; Potency, µM (highest dose often 38.3 µM), most hits filed as inhibitors; P43220; AID 624417; hit rate 1.6% among 410,000; also: nearly all actives have a fitted effect of over 55% in size
Target sequence (P43220 whole entry, looked up): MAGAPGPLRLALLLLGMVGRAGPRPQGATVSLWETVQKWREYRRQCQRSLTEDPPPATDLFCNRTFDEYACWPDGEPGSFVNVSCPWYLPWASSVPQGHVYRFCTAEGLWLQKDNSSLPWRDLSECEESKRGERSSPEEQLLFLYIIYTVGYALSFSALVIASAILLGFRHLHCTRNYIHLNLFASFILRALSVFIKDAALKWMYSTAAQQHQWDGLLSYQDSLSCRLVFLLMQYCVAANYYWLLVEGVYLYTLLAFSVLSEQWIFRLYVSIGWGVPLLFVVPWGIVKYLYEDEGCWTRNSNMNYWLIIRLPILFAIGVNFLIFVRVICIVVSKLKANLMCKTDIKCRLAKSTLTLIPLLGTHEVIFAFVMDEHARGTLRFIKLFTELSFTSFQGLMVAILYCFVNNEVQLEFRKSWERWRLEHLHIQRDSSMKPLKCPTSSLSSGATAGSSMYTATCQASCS
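Constitutively active GLP-1R drives a cAMP-responsive luciferase in stably transfected HEK293 cells; test compounds are added after overnight (12 h) attachment and left 24 hr, and signal loss in luminescence marks inhibition.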
GLP1R ag: GLP-1 receptor (human) agonism. AID 624172. P43220. hit rate 0.007% among 380,000. HEK293 GLP-1R CRE-luciferase, luminescence, 4-6 h; cells express a hypersensitive GLP-1R form. Potency, µM (doses to about 45.6 µM), hits mostly activators
PTHR1 ag: activates the human parathyroid hormone receptor PTHR1. Q03431. HEK293 GP2 PTHR1 cells, GloSensor cAMP luminescence, 1 h. Potency, µM (top dose mostly 115 µM), usual class: activators. hit rate 0.075% among 410,000. AID 743266; also: nearly all actives have a fitted effect of over 55% in size
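HEK-293-derived GP2 cells expressing PTHR1 and a GloSensor cAMP reporter, 3,000/well, plated overnight, given luciferin plus IBMX (each 0.5 mM as added) for 1 h at 37 °C, then compound for 1 h at 37 °C. Luminescence was read after 15 min at room temperature.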
HEK293 tox: cytotoxicity counter-screen for GLP-1 receptor inverse agonists. HEK293 cAMP-luciferase reporter cells, luminescence, 24 h. Potency, µM (top dose mostly 38.3 µM), actives largely listed as inhibitors. hit rate 0.13% among 410,000;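 also: loss of luciferase light is scored as toxicity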
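Compound-treated cells are incubated 24 hr at 37 deg C under 5% CO2 after a 12 hour attachment period, then luciferase detection reagent is added and luminescence is measured following 12 min at room temperature; lowered signal indicates toxicity.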
Large screens that a line does not name were inactive. Calls follow the shape of the dose curve; as a rule, active = well fitted curve in the direction sought with a large enough effect; inconclusive = small, poorly fitted or top-dose-only effect, or another doubt; inactive = no such curve, though single readings can be large; an effect the other way counts as inactive or inconclusive.

Cc1ccc(-c2csc(-c3c[nH]c4ccccc34)n2)c(C)c1	GLP-1R inv ag 10µM, HEK293 tox inconclusive
Cc1ccc(S(=O)(=O)CCSC(=N)N)cc1	GLP-1R inv ag inconclusive, HEK293 tox inconclusive
CNC(C)CC1CCCCC1 (configuration not stated)	none (no result: GLP-1R inv ag, PTHR1 ag, HEK293 tox)
CC/C(=C\C=C\[C@@H]1C=C[C@@H]2CCC[C@H]2[C@@H]1C(=O)c1ccc[nH]1)[C@@H]1O[C@@H]([C@@H](C)C(=O)O)CC[C@@H]1C	GLP-1R inv ag 2.51µM, HEK293 tox inconclusive
c1ccc(CCc2ccc3n2Cc2cnnn2-c2ccccc2-3)cc1	GLP-1R inv ag 11.2µM
CN1C2CCC1CC(OC(c1ccccc1)c1ccccc1)C2 (configuration not stated)	GLP-1R inv ag inconclusive, HEK293 tox inconclusive
O=C(c1ccc(Cl)cc1)c1cn(Cc2ccccc2)c2cc3c(cc2c1=O)OCCO3	GLP-1R inv ag inconclusive (no result: GLP1R ag)
Cc1ccc(/C=C/C(=O)c2ccccc(=O)c2O)c(C)c1	GLP-1R inv ag inconclusive, HEK293 tox inconclusive
CCC(C)NC(=O)c1c(N)n(CC2CCCO2)c2nc3ccccc3nc12 (configuration not stated)	GLP-1R inv ag 7.94µM
Cc1[nH]c2ccccc2c1C(O)CN1CCN(c2cccc(C(F)(F)F)c2)CC1 (configuration not stated)	GLP-1R inv ag inconclusive, HEK293 tox inconclusive
Fc1ccc(C(OCCN2CCCC2)c2ccc(Br)cc2)cc1 (configuration not stated)	GLP-1R inv ag 5.62µM, HEK293 tox inconclusive
Cn1c(SSc2ccc(-c3cccnc3)n2C)ccc1-c1cccnc1	GLP-1R inv ag inconclusive, HEK293 tox inconclusive
Cc1cc(N/N=C/c2ccc(O)c(C)c2O)nc(-c2ccccc2O)n1	GLP-1R inv ag inconclusive, HEK293 tox 10µM
CC(C)(C)[C@@H]1COC(=O)[C@@H](Cc2ccc(F)cc2)CC/C=C\C[C@@H](CC(=O)N(CCO)Cc2ccccc2)C(=O)N1	GLP-1R inv ag 10µM
COc1ccc(-c2noc(=O)n2Cc2cc(C)ccc2C)cc1	GLP-1R inv ag 11.2µM
CC1=CC(=C2C(=O)NC(=O)NC2=O)C=C(C(F)(F)F)N1C(C)C	PTHR1 ag 28.2µM
Cc1cccc(N2C(=O)NC(=O)/C(=C\c3cc(C)n(-c4sc5c(c4C#N)CCCC5)c3C)C2=O)c1C	GLP-1R inv ag 3.55µM
CCN1/C(=C/C(C)=C/c2sc3ccccc3[n+]2CC)Sc2ccccc21	GLP-1R inv ag inconclusive, HEK293 tox 12.6µM
CN(C)S(=O)(=O)c1ccc(C(=O)NCCSc2c(-c3ccccc3)[nH]c3ccccc23)cc1	GLP-1R inv ag inconclusive (no result: GLP1R ag)
CC1=CC(=C2C(=O)NC(=O)NC2=O)C=C(C(F)(F)F)N1Cc1ccccc1	none
CN1[C@@H]2CC[C@H]1CC(OC1c3ccccc3CCc3ccccc31)C2 (some centres not stated)	GLP-1R inv ag 2µM, HEK293 tox inconclusive
ClC[C@H]1CO1 (tested in a mixture with another compound)	none (no result: GLP-1R inv ag, PTHR1 ag, HEK293 tox)
CCOc1ccc(Nc2nc(N)c(C(=O)c3ccccc3Cl)s2)cc1	GLP-1R inv ag inconclusive, HEK293 tox inconclusive (no result: GLP1R ag)
CC(C)CCNC(=O)c1c(N)n(CC2CCCO2)c2nc3ccccc3nc12 (configuration not stated)	GLP-1R inv ag inconclusive
Cc1nc2scc(-c3ccccc3)c2c(=O)n1N=C1C=CC(=O)C=C1	HEK293 tox inconclusive
O=C1NCCOC(=O)[C@H](Cc2ccc(F)cc2)CC/C=C/C[C@H]1CC(=O)N(CCO)Cc1ccccc1	none
COc1ccc2[nH]c(C)c(CCNCc3cc(OC)c(OC)c(OC)c3)c2c1	GLP-1R inv ag inconclusive
COc1ccc(C(CC(=O)Nc2ccccn2)N2Cc3ccccc3C2=O)cc1 (configuration not stated)	none
COc1ccc(-c2cc(C(=O)N3CCN(c4ccccc4OC)CC3)c3cc(C(C)C)ccc3n2)cc1	GLP-1R inv ag 8.91µM (no result: GLP1R ag)
N#CC1=C(N)C2=CCCC[C@H]2[C@H](c2ccccc2)C1(C#N)C#N	GLP-1R inv ag 4.47µM
O=C(Nc1cccc(-c2csc(Nc3cccc(C(F)(F)F)c3)n2)c1)c1ccccc1	GLP-1R inv ag 2.82µM, HEK293 tox inconclusive
CCOc1cccc(CC(=O)NCc2ccc3c(c2)CCN3C(=O)c2cccc(C)c2)c1OCC	none
Cc1ccc(C(C)C)c(OCc2nn(CC(=O)c3ccc(OC(F)F)cc3)c3[n+]2CCCCC3)c1	GLP-1R inv ag inconclusive, HEK293 tox inconclusive
CSc1ccccc1C(=O)C1CCCN(Cc2ccccn2)C1 (configuration not stated)	none
